# According to PubChem BioAssay AID624351 (Southern Research Specialized Biocontainment Screening …, 2012):
# In all, about 2,400 compounds went through this assay and about 1,400 (58%) were called active. The set was probably picked from earlier hits. The list shows a part of the results. Unmarked numbers belong to inactive results.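 The calls were made as follows: active = inhibition of 30% or more at any tested dose; inconclusive = primary hits over the limit that were never retested; inactive = the rest.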
# Test: ADP Hunter readout inhibition without MgcRacGAP – biochemical, coupled enzyme counter-screen, artefact control for MgcRacGAP inhibitor project, dose response (AID 624351);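 also: signal is the ADP detection kit reading of free GDP without any GAP enzyme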;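 as to inhibition: 0% = median positive control wells and 100% = median negative control wells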
# Conditions: fluorescence, no MgcRacGAP; series mostly up to 80 µM; inhibition: at the top concentration
Structure (SMILES),IC50,inhibition
O=c1oc(-c2ccc(O)c(O)c2)cc2cc(O)cc(O)c12,23 µM (active),
CN(C)c1ccc(/C=C2/NC(=O)NC2=O)cc1,52.8 µM (active),
CCOC(=O)c1[nH]c(=S)n(Cc2ccccc2)c1C(=O)OCC,41.9 µM (active),
COc1ccc2c3c(cccc13)N(C)N=C2C,,1.94% [at 40 µM]
COC(=O)C1=C(C)N(Cc2ccco2)C(=O)C1,,-3.81%
CCOc1cc(/C=C(\C#N)C(=O)NCc2cccnc2)ccc1O,45.3 µM (active),
Cc1cc(Cl)c(OCCOCCN2CCN(C)CC2)c(Br)c1,,24.2%
Cc1sc2nc(CN3CCOCC3)nc(N3CCOCC3)c2c1C,,18.4%
COc1ccc(NC2CCCN(C(=O)C3(C)CCCCC3)C2)cc1 (stereo unspecified),67.2 µM (active),
COc1ccc(NC(=O)c2cc3ccc(O)cc3o/c2=N\O)cc1,57.4 µM (active),
COC(=O)c1ccc(NC(=S)Nc2ccc(O)cc2)cc1,68.1 µM (active),
CCOc1cc(C=NNC(=O)c2cccc(S(=O)(=O)N3CCCC3)c2)ccc1O,32.6 µM (active),
c1ccc(CNc2ccc(N3CCOCC3)cc2)cc1,5.39 µM (active),
O=C(Nc1ccc(O)cc1)c1cccc(Oc2ccc([N+](=O)[O-])cc2)c1,48.2 µM (active),
Cc1cc(C)c(OCCCCNCc2ccccc2)c(Cl)c1,,19.3%
COc1ccccc1-c1cn[nH]c1-c1ccc(O)cc1O,51.4 µM (active),
COc1cc(/C=N/NC(=O)c2ccccc2NS(=O)(=O)c2cccs2)ccc1O,79 µM (active),
O=C(Nc1ccc(O)cc1)c1ccc(C(=O)c2ccccc2)o1,26.1 µM (active),
COc1ccc(/C=N/NC(=O)c2cc[n+]([O-])cc2)cc1O,35.3 µM (active),
O=C(CNCc1cccs1)Nc1ccc(N2CCCCCC2)cc1,,19.7%
Oc1ccc(/C=N/Nc2nccnc2Cl)cc1,21.1 µM (active),
CCOC(=O)CCNC(C)C1COc2ccccc2O1 (stereo unspecified),,12.8%
COc1cc(/C=C/C(=O)OCC(=O)Nc2ccc3c(c2)OCO3)ccc1O,42.1 µM (active),

Structure (SMILES),IC50,inhibition
CCN1CCN(C(C)C(=O)NC2CCCCC2)CC1 (stereo unspecified),,22.8%
N#CC1=C(Nc2ccccc2Cl)SC(c2ccccc2O)NC1=O (stereo unspecified),,6.23%
Nc1cc2c(cc1N)-c1ccccc1C2,55.6 µM (active),
COc1cc(/C=C2\SC(=Nc3ccccc3)NC2=O)cc(Cl)c1O,82 µM (active),
COc1ccc(NC2CCCN(C(=O)c3ccccc3C(F)(F)F)C2)cc1 (stereo unspecified),76.2 µM (active),
COc1ccc(O/C(=N\S(=O)(=O)c2ccccc2)c2ccccc2)cc1,46.1 µM (active),
C=CCn1c(CNc2ccccc2)nnc1SCC(=O)N/N=C/c1ccc(O)cc1O,79.7 µM (active),
O=C(CNCC1CCCO1)Nc1ccc(N2CCCCCC2)cc1 (stereo unspecified),,29.8%
COc1ccc(-n2sc3ccc(F)cc3c2=O)cc1,,22.9%
CCCN(CCO)CCCc1ccccc1,,16.2%
Cc1ccc2c(c1)C(C)CC(C)(C)N2C(=O)CN1CCN(C)CC1 (stereo unspecified),,25%
CCOC(=O)CSC1=NC(=O)/C(=C\c2ccc(OC(C)=O)cc2)S1,,24.3%
COCCNC(=O)Cn1cc(/C=N/NC(=O)c2ccc(Oc3ccc(O)cc3)cc2)c2ccccc21,44.8 µM (active),
C=CCn1c(SCC(=O)Nc2ccc(N(C)C)cc2)nnc1-c1cccc(C)c1,58.8 µM (active),
CN1CCN(CCCNCc2cn(CCC#N)c3ccccc23)CC1,,-1.13%
Cc1ccc(C)c(-n2sc3ccc(F)cc3c2=O)c1,,12.9%
CC(=O)N1CCN(c2ccc(NCc3ccc4c(c3)OCO4)cc2)CC1,9.9 µM (active),
CCN(CC)C(=O)C1CCCN(Cc2ccc3c(c2)OCO3)C1 (stereo unspecified),,11.7%
CCOc1cc(/C=C2/N=C(C)C(C(=O)OC)=C2O)ccc1O,29.6 µM (active),
O=[N+]([O-])c1ccc(Oc2cccc3cccnc23)c([N+](=O)[O-])c1,,8.96%
COc1cc(/C=N/NC(=O)C2(O)c3ccccc3-c3ccccc32)ccc1O,45.5 µM (active),
COC(=O)C1=C(O)/C(=C\c2ccc(O)c(OC)c2)N=C1C,20 µM (active),
OC(CON=C1c2ccccc2-c2ccccc21)CN1CCNCC1 (stereo unspecified),,25.3%

Structure (SMILES),IC50,inhibition
COc1cccc(Nc2ccc(N3CCCCC3)cc2)c1OC,8.89 µM (active),
COc1cc(/C(C)=N/NC(=O)Cc2c(C)[nH][nH]c2=O)ccc1O,70.3 µM (active),
CN(c1ccc(O)cc1)c1nc(-c2cccnc2)cs1,19.9 µM (active),
COc1cc(/C=N\NC(=O)c2ccc(Cn3nc([N+](=O)[O-])c(Cl)c3C)o2)ccc1O,33.9 µM (active),
COc1ccc(S(=O)(=O)N2CCC(N3CCN(c4ccccc4OC)CC3)CC2)cc1,,18.6%
COc1cc(/C=N/NC(=O)CCc2n[nH]c(=O)[nH]c2=O)ccc1O,35.4 µM (active),
Oc1ccc(/C=N/NC(=S)NCC2CCCO2)cc1 (stereo unspecified),28.5 µM (active),
C=C1c2cccc(O)c2C(O)=C2C(=O)[C@]3(O)C(O)=C(C(N)=O)C(=O)[C@@H](N(C)C)[C@@H]3[C@@H](O)[C@H]12,,-38.6%
C=CCSC1=NC(=O)/C(=C/c2cccs2)S1,,6.43%
Cc1ccc(CN2CCN(C(=O)CC(C)C)CC2)cc1,,9.93%
COc1nc(N)nc(NC(=O)c2cccs2)c1N=O,,2.46%
CC(C(=O)Nc1ccccc1C(F)(F)F)N1CCN(C)CC1 (stereo unspecified),,14.4%
CCN(CC)c1ccc(NC(=O)c2ccc3c(c2)OCO3)cc1,66.8 µM (active),
O=c1[nH][nH]cc1C=Nc1cc(Cl)ccc1O,46 µM (active),
CCn1c2ccccc2c2cc(N)ccc21,,7.75%
O=C(c1cccnc1)N1CCN(Cc2cccc(Br)c2)CC1,,0.22%
O=C(O)c1cccc(N2C(=O)/C(=C/c3ccc(SCc4ccc(Cl)cc4)o3)SC2=S)c1,,1.08%
N=C(N)c1ccc(/C=C/c2ccc(C(=N)N)cc2O)cc1,,11.6%
O=C(c1cccc(Cl)c1)N1CCN(C2CCCCC2)CC1,,15.2%
COc1ccc(C2CC(c3ccc4ccccc4c3)=NN2C(=O)CNC2CCCCC2)cc1 (stereo unspecified),,8.63%
O=S(=O)(c1ccccc1)N1N=C(c2ccc(O)cc2)CC1c1ccco1 (stereo unspecified),,21.9%
O=C1C(=Cc2cccc(O)c2O)SC(=S)N1CCCN1CCOCC1,,25.8%
COc1ccccc1N1CCN(CCCOc2ccc(F)cc2)CC1,,19.5%

Structure (SMILES),IC50,inhibition
COc1cc(/C=N\NC(=O)C2CC3C=CC2C3)ccc1O (stereo unspecified),23.9 µM (active),
CC1(C)OC(C)(C)/C(=C/Nc2ccc(O)cc2)C1=O,22.2 µM (active),
CN(C)c1ccc(N=C/C=C2\N(C)c3ccccc3C2(C)C)cc1,12.4 µM (active),
c1ccc2c(c1)c1c(c3ccccc32)CN2CCCC2C1 (stereo unspecified),,-11.7% [at 10 µM]
Oc1ccc(/C=N/Nc2ncc(Cl)cc2Cl)cc1,21.5 µM (active),
CCOc1cc(/C=N\NC(=O)CC(=O)NCCc2ccccc2)ccc1O,46 µM (active),
COc1ccc(NC2CCCN(C(=O)c3ccc(C(C)=O)s3)C2)cc1 (stereo unspecified),80.4 µM (active),
CC1N(C)c2cccc3cccc(c23)N1C,21 µM (active),
Clc1ccc(OCCOCCNCc2ccccc2)cc1Cl,,8.13%
CC(=O)NC(Nc1c(C)n(C)n(-c2ccccc2)c1=O)C(Cl)(Cl)Cl (stereo unspecified),,-1.5%
COc1cc(/C=N/NC(=O)c2cc[n+]([O-])cc2)ccc1O,35.7 µM (active),
COc1cc(/C=N/NC(=O)CCN2CCN(C(c3ccccc3)c3ccccc3)CC2)ccc1O,53.4 µM (active),
COc1cc(/C=C/C(=O)OCC(=O)Nc2cc(S(=O)(=O)N3CCCCC3)ccc2C)ccc1O,60.2 µM (active),
CCN(CC)c1ccc(CN2CCC(C(=O)NCc3ccc(C)cc3)CC2)cc1,,8.71%
CCOc1cc(/C=C2\N=C3CCCCCN3C2=O)ccc1O,55.8 µM (active),
Cn1c(-c2cccc([N+](=O)[O-])c2)cnc1NCc1cccc([N+](=O)[O-])c1,,22.6%
Cc1ccc(C(=O)Oc2csc(=S)n2C(=O)c2ccc(C)cc2)cc1,,10.9%
Cc1[nH]ccc2c1[nH]c1cc(=O)ccc12,61.9 µM (active),
CN(C)c1cc2c3ccccc3n(C)c2cc1N,13.4 µM (active),
Cc1nc(/N=C(\N)NC(=O)N2c3ccccc3Sc3ccccc32)nc2ccccc12,,24.5%
CCN(CC)c1ccc(/C=N/O)cc1,21.6 µM (active),
CN=C1S/C(=C\c2ccc(O)c(Br)c2)C(=O)N1C,45.8 µM (active),
CSc1nc(O)c(/C=C2\C=Nc3ccccc32)[nH]1,33.2 µM (active),

Structure (SMILES),IC50,inhibition
CCCCCC(=O)Nc1cc(S(=O)(=O)O)cc2cc(S(=O)(=O)O)cc(O)c12,,17.7%
Nc1ccc(-c2nc3ccc(N)cc3s2)cc1,75.8 µM (active),
COc1ccc(NS(=O)(=O)c2cccc(C(=O)NN=Cc3ccc(O)c(OC)c3)c2)cc1,,16.8%
CCN1CCN(CC(O)COC(c2ccccc2)c2ccccc2C)CC1 (stereo unspecified),,27%
Cc1ccc(C2CC(=O)N3CN(c4ccc(Br)cc4)CSC3=C2C#N)o1 (stereo unspecified),,-7.2%
Cc1ccccc1OCCN1CCCC1,,14.1%
CC(C(=O)Nc1ccc2c(c1)OCO2)N1CCN(C)CC1 (stereo unspecified),,26.4%
CNc1c2cccc(C)c2nc2c(C(=O)NCCN(C)C)cccc12,,19.5%
CC(=O)N1CCN(c2ccc(NCc3ccc(C(C)C)cc3)cc2)CC1,8.85 µM (active),
COc1c(-c2ccc(O)c(O)c2)oc2cc(O)cc(O)c2c1=O,34 µM (active),
CCOc1cc(/C=C2\CN(C)C/C(=C\c3ccc(O)c(OCC)c3)C2=O)ccc1O,43.5 µM (active),
CCOc1cccc(CNc2ccc(O)cc2)c1OCc1ccc(Cl)cc1Cl,,-24.7%
O=S(=O)(NC1=NCCCCC1)c1ccc2sc(NS(=O)(=O)c3ccc4ccccc4c3)nc2c1,,-3.65%
O=C(/C=C/c1ccc(O)c(O)c1)c1ccc(S(=O)(=O)N2CCCCCC2)cc1,,29.4%
CCN(CC)CCCNc1ccc2ncn3c4ccc(O)cc4c(=O)c1c23,,20.9%
CN1CCN(C(=O)c2sc(=S)n(-c3ccccc3)c2N)CC1,,0.54%
COc1cc(/C=C/C(=O)OCC(=O)NCc2ccc(F)cc2)ccc1O,40 µM (active),
CCn1c(SC(C)C)nnc1-c1cc(-c2ccccc2)sc1N,26.7 µM (active),
O=C1C=CC(=O)N1c1ccccc1N1C(=O)C=CC1=O,,1.12%
